Compounds without any hit were thinned out: in the full panel of roughly 79,000, 15% have a hit. The source made the active and inactive calls. Cut-off read from the data, not from the text of the source: active = growth inhibition above about 70%; inactive = the rest.
Key:
[1] = NCI Yeast Anticancer Drug Screen. Data for the rad52 strain (AID 147);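 note: 0% = growth of vehicle-treated control cultures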; settings: S. cerevisiae rad52 mutant growth inhibition, stronger effect = higher value
Outline: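 Here a repair-compromised yeast strain receives each compound; its growth is then quantified and normalised to vehicle-only controls.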

[2] = NCI Yeast Anticancer Drug Screen. Data for the wt1 strain (AID 149);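 note: 0% = growth of vehicle-treated wt1 cultures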; settings: S. cerevisiae wt1 strain (SPY 50644) growth inhibition, stronger effect = higher value
Outline: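 Readout: yeast growth inhibition, normalised to vehicle controls, in the wt1 strain exposed to test compounds.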

[3] = NCI Yeast Anticancer Drug Screen. Data for the rad50EPP+ strain (AID 151);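 note: 0% = growth of vehicle-treated control cultures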; settings: S. cerevisiae rad50 mutant strain, stronger effect = higher value
Outline: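 Read-out is yeast growth inhibition relative to vehicle; cells used were the rad50EPP+ strain.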

[4] = NCI Yeast Anticancer Drug Screen. Data for the mgt1 strain (AID 153); settings: S. cerevisiae mgt1 mutant growth inhibition, stronger effect = higher value
Outline: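 Measured: inhibition of mgt1 yeast growth by compound, normalized to vehicle-treated cultures.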

[5] = NCI Yeast Anticancer Drug Screen. Data for the rad50 strain (AID 155);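 note: 0% = growth of vehicle-only cultures of the same strain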; settings: S. cerevisiae rad50 strain growth inhibition, stronger effect = higher value
Outline: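 Compounds were tested on a yeast strain with an engineered DNA damage repair alteration; the reported value is growth inhibition normalised to vehicle treatment.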

[6] = NCI Yeast Anticancer Drug Screen. Data for the mec2-1 strain (AID 157); settings: S. cerevisiae mec2-1 strain, stronger effect = higher value
Outline: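 Using mec2-1 yeast: add compound, measure growth, express inhibition versus vehicle-treated cultures.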

[7] = NCI Yeast Anticancer Drug Screen. Data for the rad14 strain (AID 159);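 note: 0% = growth of vehicle-treated control cultures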; settings: S. cerevisiae rad14 strain growth inhibition, stronger effect = higher value
Outline: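 Compound-treated yeast with a defined DNA-repair lesion; growth inhibition normalised to vehicle-treated cultures.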

[8] = NCI Yeast Anticancer Drug Screen. Data for the sgs1 mgt1 strain (AID 161);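 note: 0% = growth of cultures given vehicle only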; settings: S. cerevisiae sgs1 mgt1 strain, stronger effect = higher value
Outline: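 Compounds are added to genetically altered yeast, and growth is compared with cultures given vehicle alone to give percent inhibition.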

[9] = NCI Yeast Anticancer Drug Screen. Data for the CLN2oe strain (AID 163);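 note: 0% = growth of vehicle-only control cultures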; settings: S. cerevisiae CLN2oe strain, stronger effect = higher value
Outline: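 Whole-cell yeast growth assay. A strain engineered for altered cell-cycle control received compound, and inhibition relative to vehicle-treated cultures was recorded.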

[10] = NCI Yeast Anticancer Drug Screen. Data for the bub3 strain (AID 167); settings: S. cerevisiae bub3 mutant strain, stronger effect = higher value
Outline: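 Growth of a checkpoint-deficient yeast mutant is measured after compound exposure. Values represent inhibition relative to vehicle.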

[11] = NCI Yeast Anticancer Drug Screen. Data for the mlh1 strain (AID 171);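 note: 0% = growth of vehicle-treated control cultures of the same strain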; settings: S. cerevisiae mlh1 strain growth inhibition, stronger effect = higher value
Outline: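 A yeast strain with a defined genetic lesion serves as the test organism. Cultures receive compound or vehicle, and growth is measured.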

[12] = NCI Yeast Anticancer Drug Screen. Data for the sgs1 strain (AID 173);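 note: 0% = growth of vehicle-only control cultures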; settings: S. cerevisiae sgs1 mutant, stronger effect = higher value
Outline: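 A genetically defined yeast mutant is incubated with the test compound, and its growth is compared to that of the same strain given vehicle.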

[13] = NCI Yeast Anticancer Drug Screen. Data for the mlh1 rad18 strain (AID 175); settings: S. cerevisiae mlh1 rad18 strain growth inhibition, stronger effect = higher value
Outline: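 Steps: expose repair-defective yeast to compound; measure growth; express inhibition against vehicle-treated controls.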

[14] = NCI Yeast Anticancer Drug Screen. Data for the rad18 strain (AID 177); settings: S. cerevisiae rad18 mutant growth inhibition, stronger effect = higher value
Outline: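 Measured value is growth inhibition of a yeast strain bearing a DNA repair alteration, referenced to vehicle-treated cells.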

[15] = NCI Yeast Anticancer Drug Screen. Data for the cln2 rad14 strain (AID 165);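 note: 0% = growth equal to vehicle treated cultures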; settings: S. cerevisiae cln2 rad14 strain, stronger effect = higher value
Outline: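 Yeast strain cln2 rad14, bearing defects in cell cycle control and DNA repair, serves as the test system; values reflect growth inhibition compared with vehicle.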

[16] = at 5.0 µM (retest, dose inferred, filed as 0.5)
[17] = at 50.0 µM (retest, dose inferred, filed as 5.0)

Measured: growth inhibition

OC1(C#CI)CCCCC1
active: [1]; at 11.0 µM 96% | [1]; at 33.0 µM 98% | [1]; at 100.0 µM 99% | [2]; at 11.0 µM 96% | [2]; at 33.0 µM 99% | [2]; at 100.0 µM 99% | [3]; at 11.0 µM 96% | [3]; at 33.0 µM 99% | [3]; at 100.0 µM 99% | [4]; at 11.0 µM 88% | [4]; at 33.0 µM 99% | [4]; at 100.0 µM 99% | [5]; at 11.0 µM 98% | [5]; at 33.0 µM 99% | [5]; [17] 97% | [5]; at 50.0 µM 99.7% | [5]; at 100.0 µM 99% | [6]; at 11.0 µM 89% | [6]; at 33.0 µM 99% | [6]; [17] 98% | [6]; at 50.0 µM 99.5% | [6]; at 100.0 µM 100% | [7]; at 11.0 µM 98% | [7]; at 33.0 µM 99% | [7]; at 100.0 µM 100% | [8]; [17] 97% | [8]; at 50.0 µM 98.6% | [9]; at 11.0 µM 82% | [9]; at 33.0 µM 99% | [9]; at 100.0 µM 99% | [10]; at 11.0 µM 97% | [10]; at 33.0 µM 99% | [10]; [17] 97% | [10]; at 50.0 µM 99.3% | [10]; at 100.0 µM 99% | [11]; at 11.0 µM 96% | [11]; at 33.0 µM 99% | [11]; at 100.0 µM 99% | [12]; at 11.0 µM 96% | [12]; at 33.0 µM 99% | [12]; at 100.0 µM 99% | [13]; [17] 97% | [13]; at 50.0 µM 99.1% | [14]; at 11.0 µM 96% | [14]; at 33.0 µM 99% | [14]; at 100.0 µM 99%
inactive: [1]; at 1.2 µM 1% | [1]; at 3.7 µM 43% | [2]; at 1.2 µM -4% | [2]; at 3.7 µM 38% | [3]; at 1.2 µM -16% | [3]; at 3.7 µM 40% | [4]; at 1.2 µM -7% | [4]; at 3.7 µM -3% | [5]; at 1.2 µM -6% | [5]; at 3.7 µM 58% | [5]; [16] 67% | [6]; at 1.2 µM -4% | [6]; at 3.7 µM 6% | [6]; [16] -18% | [7]; at 1.2 µM -2% | [7]; at 3.7 µM 32% | [8]; [16] -20% | [9]; at 1.2 µM -11% | [9]; at 3.7 µM -5% | [10]; at 1.2 µM -19% | [10]; at 3.7 µM 12% | [10]; [16] -35% | [11]; at 1.2 µM -14% | [11]; at 3.7 µM 17% | [12]; at 1.2 µM 1% | [12]; at 3.7 µM 37% | [13]; [16] -52% | [14]; at 1.2 µM 3% | [14]; at 3.7 µM 60%

NC(=O)NC1C(c2ccccc2)=C1c1ccccc1
inactive: [1]; at 1.2 µM 37% | [1]; at 3.7 µM 58% | [2]; at 1.2 µM -2% | [2]; at 3.7 µM 12% | [2]; at 11.0 µM 26% | [2]; at 33.0 µM 26% | [2]; at 100.0 µM 27% | [4]; at 1.2 µM 0% | [4]; at 3.7 µM -2% | [4]; at 11.0 µM 0% | [4]; at 33.0 µM -3% | [4]; at 100.0 µM 19% | [5]; at 1.2 µM 61% | [5]; [16] -19% | [6]; at 1.2 µM 0% | [6]; at 3.7 µM -1% | [6]; [16] -50% | [6]; at 11.0 µM 6% | [6]; at 33.0 µM 5% | [6]; [17] -36% | [6]; at 50.0 µM 13.2% | [6]; at 100.0 µM 27% | [7]; at 1.2 µM 51% | [7]; at 3.7 µM 58% | [8]; [16] -45% | [8]; [17] -10% | [8]; at 50.0 µM 17.4% | [9]; at 1.2 µM -3% | [9]; at 3.7 µM -3% | [9]; at 11.0 µM -3% | [9]; at 33.0 µM -5% | [9]; at 100.0 µM 30% | [15]; [16] -18% | [15]; [17] 62% | [15]; at 50.0 µM 38% | [10]; at 1.2 µM -1% | [10]; at 3.7 µM -6% | [10]; [16] -73% | [10]; at 11.0 µM -4% | [10]; at 33.0 µM -14% | [10]; [17] -68% | [10]; at 50.0 µM -28.7% | [10]; at 100.0 µM -10%
active: [1]; at 11.0 µM 71% | [1]; at 33.0 µM 94% | [1]; at 100.0 µM 95% | [3]; at 1.2 µM 74% | [3]; at 3.7 µM 73% | [3]; at 11.0 µM 89% | [3]; at 33.0 µM 96% | [3]; at 100.0 µM 95% | [5]; at 3.7 µM 70% | [5]; at 11.0 µM 84% | [5]; at 33.0 µM 93% | [5]; [17] 79% | [5]; at 50.0 µM 92% | [5]; at 100.0 µM 95% | [7]; at 11.0 µM 73% | [7]; at 33.0 µM 97% | [7]; at 100.0 µM 97%

Source: PubChem BioAssay (NCI)
